An excerpt weighted towards active compounds, which were near 6.3% of everything screened.
TIM10 inh: inhibits growth of TIM10 yeast strain. S. cerevisiae TIM10 strain growth, BacTiter-Glo luminescence, 24 h. inhibition, % at 10 µM. 330,000 compounds, 1.4% hits. AID 463195;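 active means inhibition of 40% or more at the single tested concentration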;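 further: wild-type TIM10 isogenic control strain grown at permissive 25 °C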
Mdm2 MdmX PPI: human Mdm2/MdmX binding inhibition. O15151+Q00987. SaOS-2 split-luciferase Mdm2/MdmX complementation, luminescence. inhibition, % at 8 µM. 330,000 compounds, 3% hits. AID 485346;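 active means inhibition of at least 50% at 8 µM in the primary screen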
Target sequence (O15151 whole entry, looked up): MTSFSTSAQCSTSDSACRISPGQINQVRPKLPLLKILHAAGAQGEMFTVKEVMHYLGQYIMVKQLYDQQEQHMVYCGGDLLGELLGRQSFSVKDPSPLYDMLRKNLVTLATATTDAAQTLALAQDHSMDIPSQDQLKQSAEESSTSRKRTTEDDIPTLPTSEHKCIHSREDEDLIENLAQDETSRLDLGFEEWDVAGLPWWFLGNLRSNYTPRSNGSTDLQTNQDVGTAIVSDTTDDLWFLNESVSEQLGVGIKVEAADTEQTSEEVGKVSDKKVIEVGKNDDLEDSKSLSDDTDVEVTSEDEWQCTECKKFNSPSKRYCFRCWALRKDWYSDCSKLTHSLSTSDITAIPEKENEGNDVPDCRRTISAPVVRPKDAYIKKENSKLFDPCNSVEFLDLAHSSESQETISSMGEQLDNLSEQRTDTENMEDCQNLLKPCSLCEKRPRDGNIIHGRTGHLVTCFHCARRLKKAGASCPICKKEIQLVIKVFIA
Target sequence (Q00987 whole entry, looked up): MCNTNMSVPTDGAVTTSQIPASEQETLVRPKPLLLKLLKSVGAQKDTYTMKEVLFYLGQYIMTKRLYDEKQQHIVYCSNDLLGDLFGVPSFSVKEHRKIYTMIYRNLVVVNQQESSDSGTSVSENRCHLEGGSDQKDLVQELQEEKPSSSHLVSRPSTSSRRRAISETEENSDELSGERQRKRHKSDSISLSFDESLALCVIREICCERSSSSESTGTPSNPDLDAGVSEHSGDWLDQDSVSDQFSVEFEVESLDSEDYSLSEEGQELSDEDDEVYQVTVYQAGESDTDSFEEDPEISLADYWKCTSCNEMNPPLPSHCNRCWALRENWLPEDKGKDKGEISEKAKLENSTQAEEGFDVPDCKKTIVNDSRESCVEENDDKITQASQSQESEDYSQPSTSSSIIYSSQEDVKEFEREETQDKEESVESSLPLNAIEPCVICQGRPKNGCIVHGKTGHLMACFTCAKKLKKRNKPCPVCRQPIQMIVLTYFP
MPTP block: blocks calcium-induced mitochondrial swelling; inhibition, % at 10 µM; isolated mouse mitochondria, Ca2+ swelling absorbance, 30 min; 360,000 compounds, 1.4% hits; AID 602449;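 active means inhibition of 50% or more, scaled per plate between neutral and stimulator controls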;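 further: 0% = DMSO wells given calcium and 100% = 1 mM EGTA wells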
tim23-1 inh: tim23-1 yeast growth inhibition; S. cerevisiae tim23-1 growth, BacTiter-Glo luminescence, 24 h; inhibition, % at 20 µM; 330,000 compounds, 1.3% hits; AID 463212;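 active means growth inhibition of the mutant yeast at or above 50%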;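 further: temperature-sensitive mutant grown at 25 °C; plate controls were DMSO-treated mutant yeast for no effect and medium wells lacking yeast for full effect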
tim10-1 inh: tim10-1 yeast growth inhibition; S. cerevisiae tim10-1 ts strain growth, BacTiter-Glo, 24 h; inhibition, % at 20 µM; 330,000 compounds, 2.2% hits;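 active means inhibition of at least 40%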;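 further: mutant grown at 25 °C; 0% = DMSO wells with yeast and 100% = wells holding no yeast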
Mdm2 MdmX conf: confirmation of human Mdm2/MdmX interaction inhibitors; shares compounds with Mdm2 MdmX PPI; inhibition, % at 8 µM; AID 489028; Mdm2-MdmX binding, luminescent assay; 10,000 compounds, 55% hits; in the data active means inhibition above about 40%
FLuc counter: inhibits full-length luciferase, flagging false Mdm2/MdmX hits; shares compounds with Mdm2 MdmX PPI; SaOS-2 full-length luciferase counterscreen, luminescence; inhibition, % at 8 µM; 6,200 compounds, 77% hits; AID 504607;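 active means mean inhibition at 8 µM reaching about 37%, which flags the compound as non-specific, limit read from the data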;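 further: p53-null SaOS-2 cells with luciferase driven by a doxycycline-inducible promoter; compound on cells about two nights before reading with doxycycline added after day one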
MPTP counter: mitochondrial membrane potential, counter-screen. shares compounds with MPTP block. isolated mitochondria, Rhodamine 123 fluorescence. inhibition, % at 10 µM. 5,000 compounds, 78% hits; in the data active means inhibition above about 22%;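 further: 0% = DMSO vehicle and 100% = positive control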
MPTP abs DR: dose response confirmation of mitochondrial permeability transition pore inhibitors; shares compounds with MPTP block; isolated mitochondria swelling, absorbance; IC50, µM; 780 compounds, 58% hits; AID 651561; in the data active means IC50 below about 20 µM
MPTP counter DR: active in counter-screen for permeability transition pore inhibitors. shares compounds with MPTP block. isolated mitochondria counterscreen, fluorescence read-out. IC50, µM. 780 compounds, 49% hits. AID 651564; in the data active means IC50 below about 80 µM
An asterisk follows results filed as active.

What do the screens show for `CS(=O)(=O)c1ccc2nc(NC(=O)Nc3ccc(Cl)c(Cl)c3)sc2c1`?
TIM10 inh: 18; Mdm2 MdmX PPI: 54*; MPTP block: 95*; tim23-1 inh: 3; tim10-1 inh: 5; Mdm2 MdmX conf: 9; MPTP counter: 71*

What do the screens show for `Cc1ccn2c(=O)c(C(=O)NCCCN3CCCCC3C)c(O)nc2c1` (configuration not stated)?
TIM10 inh: -20; Mdm2 MdmX PPI: 14; MPTP block: 2; tim23-1 inh: -4; tim10-1 inh: -16

How did CC(C)(C)C1CCC(OCC(O)CN2CCN(c3ccccc3)CC2)CC1 (configuration not stated) do in these assays?
TIM10 inh: -39; Mdm2 MdmX PPI: 14; MPTP block: 85*; tim23-1 inh: -108; tim10-1 inh: -39; MPTP counter: -4; MPTP abs DR: >100; MPTP counter DR: >80

What do the screens show for `CNc1cncc(-c2cccc(C(=O)NCCN(C)C)c2)n1`?
MPTP block: -2

How did COc1ccc(-c2csc(NC(=O)C3CCN(c4ncnc5sc(C)c(C)c45)CC3)n2)cc1OC do in these assays?
TIM10 inh: 9; Mdm2 MdmX PPI: 68*; MPTP block: 88*; tim23-1 inh: 17; tim10-1 inh: 10; Mdm2 MdmX conf: 68*; FLuc counter: 45*; MPTP counter: 65*

Results for CCOc1ccc(OCC)c(S(=O)(=O)n2ccnc2C)c1 ?
TIM10 inh: -49; Mdm2 MdmX PPI: 20; MPTP block: -1; tim23-1 inh: -82; tim10-1 inh: -22

How did COc1ccc(CNCCC(c2ccc(F)cc2)c2ccc(OC)cc2)cc1 (configuration not stated) do in these assays?
TIM10 inh: -3; Mdm2 MdmX PPI: 66*; MPTP block: 56*; tim23-1 inh: 3; tim10-1 inh: -2; Mdm2 MdmX conf: 43*; FLuc counter: 82*; MPTP counter: -8

Results for CC(C)C1Cc2c(sc3[nH]c(=S)n(Cc4ccccc4)c(=O)c23)CO1 (configuration not stated) ?
TIM10 inh: 15; Mdm2 MdmX PPI: 53*; MPTP block: 81*; tim23-1 inh: 0; tim10-1 inh: 31; Mdm2 MdmX conf: -5; MPTP counter: 26*

What do the screens show for `COC(=O)c1cccc(NC(=O)Nc2ccc(Cl)c(Cl)c2)c1`?
TIM10 inh: 31; Mdm2 MdmX PPI: 80*; MPTP block: 98*; tim23-1 inh: 14; tim10-1 inh: 35; Mdm2 MdmX conf: 80*; FLuc counter: 40*; MPTP counter: 70*

Results for COC(=O)c1sc(NC(=O)c2ccc3c(c2)OCO3)c(C#N)c1C ?
MPTP block: -1

What do the screens show for `COC(=O)C1=CN(c2ccc(C)cc2)C(N)=C(C#N)C1c1ccc(OC)cc1` (configuration not stated)?
MPTP block: 0

What do the screens show for `O=C(/C=C/c1ccccc1)NC(NC(=S)Nc1ccc(Cl)cc1Cl)C(Cl)(Cl)Cl` (configuration not stated)?
TIM10 inh: -5; Mdm2 MdmX PPI: 95*; MPTP block: 102*; tim23-1 inh: -3; tim10-1 inh: 4; Mdm2 MdmX conf: 92*; FLuc counter: 23; MPTP counter: 63*

Results for CCN(CC)CCOc1ccc(/C(=C(/Cl)c2ccccc2)c2ccccc2)cc1 ?
TIM10 inh: 21; Mdm2 MdmX PPI: 69*; MPTP block: 98*; tim23-1 inh: 30; tim10-1 inh: 21; Mdm2 MdmX conf: 32; FLuc counter: 76*; MPTP counter: -2; MPTP abs DR: 19*; MPTP counter DR: 43*

How did CC1(C(=O)NS(=O)(=O)c2ccc3ccccc3c2)CCN1C(=O)Cc1ccc(-c2ccccc2)cc1 (configuration not stated) do in these assays?
MPTP block: 2

What do the screens show for `CN(C)Cc1nc2ccccc2c(=O)n1Cc1nc(-c2cccc([N+](=O)[O-])c2)cs1`?
TIM10 inh: 22; Mdm2 MdmX PPI: 35; MPTP block: 0; tim23-1 inh: 17; tim10-1 inh: 31

What do the screens show for `COC(=O)c1ccc2nc(Nc3nc4c(F)cc(F)cc4s3)sc2c1`?
TIM10 inh: 17; Mdm2 MdmX PPI: 88*; MPTP block: 101*; tim23-1 inh: 11; tim10-1 inh: 22; Mdm2 MdmX conf: 37; MPTP counter: 64*

What do the screens show for `O=C(NC1CCCCC1)N(c1ccccc1)c1nnc(-c2cccc([N+](=O)[O-])c2)s1`?
MPTP block: 0

What do the screens show for `COc1ccc(CN2C(=O)C(CC(=O)NC3CC3)CC(C(=O)N(C)C)=C2C)cc1` (configuration not stated)?
MPTP block: 2

How did O=C(NCCC1=CCCCC1)Nc1ccc2nsnc2c1 do in these assays?
TIM10 inh: 18; Mdm2 MdmX PPI: -96; MPTP block: 85*; tim23-1 inh: 41; tim10-1 inh: 24; MPTP counter: 85*

What do the screens show for `CCCCCCCCC[n+]1cccc2c3ccccc3ccc21`?
TIM10 inh: -53; Mdm2 MdmX PPI: 91*; MPTP block: 89*; tim23-1 inh: -52; tim10-1 inh: 16; Mdm2 MdmX conf: 87*; FLuc counter: 57*; MPTP counter: 117*

Results for COc1ccc(S(=O)(=O)Nc2ccccc2C(=O)Nc2nc(-c3ccc(F)cc3)cs2)cc1OC ?
TIM10 inh: 29; Mdm2 MdmX PPI: 74*; MPTP block: 97*; tim23-1 inh: 36; tim10-1 inh: 31; Mdm2 MdmX conf: 66*; FLuc counter: 63*; MPTP counter: 42*

Results for O=C(NC(NC(=S)Nc1c(Cl)cc(Cl)cc1Cl)C(Cl)(Cl)Cl)OCc1ccccc1 (configuration not stated) ?
TIM10 inh: -9; Mdm2 MdmX PPI: 86*; MPTP block: 78*; tim23-1 inh: -13; tim10-1 inh: -8; Mdm2 MdmX conf: 57*; FLuc counter: 56*; MPTP counter: 63*

Results for CCC(C)Nc1nc(OC(C(F)(F)F)C(F)(F)F)nc(OC(C(F)(F)F)C(F)(F)F)n1 (configuration not stated) ?
TIM10 inh: -19; Mdm2 MdmX PPI: 16; MPTP block: 60*; tim23-1 inh: 26; tim10-1 inh: 5; MPTP counter: 60*

Bioassay records from PubChem BioAssay.
